# In PubChem BioAssay AID1578 (Sanford-Burnham Center for Chemical Genomics, 2009):
# Out of some 290,000 compounds screened, about 3,000 (1%) were called active. For the sample, actives were picked, then their nearest neighbours and some compounds at random. A number with no mark means an inactive call. Rule as the data show it: active = inhibition mostly above about 36% (no sharp cut-off); inactive = mostly below about 34%.
# Assay: NOD1 signaling inhibitors, primary screen, cell-based, luminescence, uHTS (AID 1578);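 also: HEK-293T reporter cells stimulated with the NOD1 agonist gamma-tri-DAP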
# Details: NOD1-driven NF-kB luciferase reporter cells, at 4 µM, hits give high values
row,SMILES,inhibition
1,COc1ccc(C(=O)n2c(N)nc3ccccc32)cc1OC,-61.2%
2,CC(C)C(=O)NC(NC1CCS(=O)(=O)C1)C(Cl)(Cl)Cl (stereo not drawn),-26.8%
3,CCN(CC)CCNCC1C(=O)O[C@@H]2C[C@@]3(C)CCC[C@H](C)C3=C[C@H]12 (stereo partly drawn),-10.7%
4,N#Cc1cnc(SCC(=O)NNC(=O)COc2cccc3ccccc23)nc1N,-19.9%
5,CC1=NN2C(=N)/C(=C\c3ccc(SCc4ccccc4)o3)C(=O)N=C2S1,9.5%
6,CC(=O)N1[C@H](C)C=C[C@]1(Cc1ccccc1)C(=O)NCc1cc(F)cc(C(F)(F)F)c1,5.4%
7,O=C(COC(=O)Cc1ccc(-c2ccccc2)cc1)NCc1ccc(F)cc1,-4.2%
8,CCc1cc2c(=O)n(Cc3ccccc3)c(SC3CCOC3=O)nc2s1 (stereo not drawn),-29.3%
9,O=c1nc(SCc2ccc(Cl)cc2)nc(-c2ccccc2)[nH]1,-3.2%
10,COCC(=O)N(Cc1cc2cc(OC)ccc2[nH]c1=O)c1ccc(C)cc1,-12.1%
11,CC1=NN(c2ccccc2)C(=O)C1=C(C)C,-15.5%
12,COc1ccc(Nc2nc(C)nc3c2nnn3Cc2ccccc2)cc1OC,0%
13,Cc1c(C(=O)O)oc2ccc(S(=O)(=O)N3CC(C)CC(C)C3)cc12 (stereo not drawn),-13%
14,O=S(=O)(NCCN1CCOCC1)c1ccc(-c2ccc(S(=O)(=O)NCCN3CCOCC3)cc2)cc1,-11.2%
15,O=C(/C=C/NCc1cccnc1)C(F)(F)C(F)(F)F,-53%
16,O=C(c1ccc(CSc2ccc(Cl)cc2)cc1)N1CCCC1,-3.6%
17,COc1cccc(C(=O)NC2CCN(CC(=O)Nc3nccs3)CC2)c1,7.4%
18,CCOc1cccc2c1OC1(C)CC2NC(=O)N1c1cccc(C(=O)N2CCN(c3ccccn3)CC2)c1 (stereo not drawn),76.5% (active)
19,CCCCCCCCCC[n+]1cccc2c3ccccc3ccc21,64.2% (active)
20,CCN(CC(=O)Nc1ccccc1Br)C1CCCCC1,-38.4%
21,CC(C)C1CC(c2ccccc2)(C(CN)CO)CCO1 (stereo not drawn),-22.3%
22,COc1cc2ccccc2cc1C(=O)Nc1ccc2oc(=O)ccc2c1,46.4%
23,O=C(N/N=C/c1ccc([N+](=O)[O-])cc1)c1cccc(N2CCCC2=O)c1,-9.3%
24,COCCNC(=O)C(c1ccc(C)o1)N(C(=O)C(=O)NC1CCCCC1)c1ccc(F)cc1 (stereo not drawn),-37.3%

row,SMILES,inhibition
1,O=c1[nH]c([N+](=O)[O-])nn1C(c1ccccc1)c1ccccc1,6.5%
2,Cc1cc(C)c(S(=O)(=O)NCc2cccnc2)cc1C,9.3%
3,O=C(/C=C/c1ccc(F)cc1)NC(=S)Nc1ccccc1C(=O)NC1CCCCC1,12.3%
4,C/C(=N\Nc1ccc(S(=O)(=O)Nc2ccccc2)cc1[N+](=O)[O-])c1ccncc1,34.7%
5,CCOC(=O)C1CCCN(C2=NC(=O)/C(=C/c3ccc(OC)cc3)S2)C1 (stereo not drawn),-6.7%
6,CC(=O)c1c(C)[nH]c(C(=O)Nc2ccc(C)c(S(=O)(=O)N(C)C)c2)c1C,-63.3%
7,COc1cccc(CNC(=O)CCC(=O)N2CCSc3ccccc32)c1OC,5.1%
8,COc1ccc(S(=O)(=O)Nc2c(NC3CCCCC3)c3ccccc3oc2=O)cc1OC,-7.5%
9,CC(C)C(NC(=O)C(C)N1C(=O)c2ccccc2C1=O)c1ccccc1 (stereo not drawn),-7.4%
10,CC(C)CC(C(=O)NC(C)(C)C)N(Cc1cccs1)C(=O)c1snc(C(N)=O)c1N (stereo not drawn),-13.4%
11,C[C@]1(C(=O)NCCc2c[nH]c3ccccc23)C=C[C@@H](Cc2ccccc2)N1C(=O)c1ccccc1,84.6% (active)
12,O=C(NCCc1ccccc1)c1ccc(CS(=O)Cc2cccc(Cl)c2)o1 (stereo not drawn),-20.6%
13,N#Cc1c(Nc2ccccc2)sc(C(=O)c2ccccc2)c1N,0.9%
14,O=C(CCNC(=O)N1CCn2c1nc1ccccc12)NCc1ccc(Cl)cc1,-26.9%
15,O=C(/C=C/c1ccc(OC(F)F)cc1)Nc1cccc(S(=O)(=O)NC2=NCCCCC2)c1,-43.6%
16,CCn1c(-c2ccccc2)c(C(=O)CCl)c2ccccc21,79.5% (active)
17,CC(NC(=O)CSc1ncn[nH]1)c1ccc(Cl)cc1Cl (stereo not drawn),-18%
18,O=C(NNC(=O)c1ccccc1OCc1ccccc1Cl)c1csc(N2CCOCC2)n1,96.3% (active)
19,Cc1nnc(NC(=O)c2cccc(S(=O)(=O)N3CCc4ccccc43)c2)s1,11.7%
20,CCOc1cc2c(cc1OC)C(c1cccc([N+](=O)[O-])c1)NCC2 (stereo not drawn),-31.3%
21,Cc1nc(SCC(=O)N2CCCc3ccccc32)c2oc3ccccc3c2n1,-0.3%
22,Fc1cnc(N2CCN(c3ccccc3)CC2)nc1N1CCN(c2ccccc2)CC1,43.3%
23,COc1ccc(-c2c3c(cc(C)[n+]2[O-])oc2ccc(OC)cc23)cc1,-20%
24,COc1cc(/C=C/c2ccc3c(Br)cc(Br)c(O)c3n2)ccc1O,79.9% (active)

row,SMILES,inhibition
1,Cc1cnc(C)c(N2CCN(Cc3nc(-c4cccc(F)c4F)oc3C)CC2)n1,-26.1%
2,O=C(NC(=S)Nc1nc(-c2cccc([N+](=O)[O-])c2)cs1)c1ccccc1Cl,-36.4%
3,O=C(NC1=NCCS1)C12CC3CC(CC(C3)C1)C2,-23.8%
4,Cc1cc(C2=NNC(=NC3CC3)SC2)c(C)n1-c1ccccc1,98.3% (active)
5,c1ccc2nc(-c3ccc(N4CCOCC4)cc3)ccc2c1,11%
6,CC(C)N1C(=O)/C(=C\c2nc3ccccc3c(=O)[nH]2)c2ccccc21,105% (active)
7,C=CCn1c(=O)c2c3c(sc2n2c(Nc4ccc(C(=O)OCC)cc4)nnc12)CCCC3,-30.7%
8,Cn1c(SCC(=O)NCC2CCCO2)nc2c(c1=O)SCC2 (stereo not drawn),-11.7%
9,CN(CCO)S(=O)(=O)c1ccc2c(c1)C(=NO)c1cc(S(=O)(=O)N(C)CCO)ccc1-2,-16%
10,CCCCNC1=CC(=O)C(=O)c2ccccc21,-7.1%
11,Oc1c(Br)cc(Br)cc1CNn1cnnc1,5.1%
12,COc1ccc(/C=C/C(O)=C2/C(=O)NC3(C)CC2c2ccccc2O3)c(OC)c1OC (stereo not drawn),69.9% (active)
13,COc1ccc(/C(C)=N/NC(=O)c2ccc(NS(=O)(=O)c3cccs3)cc2)cc1,-9.8%
14,O=c1ccnc(SCCC(F)=C(F)F)[nH]1,-43.9%
15,CC(=O)C1=C(C)NC(C)=C(C(C)=O)C1c1ccccc1,-20.8%
16,CCOC(=O)c1ccc(N2C(=O)C(C)=C(C)C2=O)cc1,-37.3%
17,Cc1onc(-c2ccccc2)c1C(=O)c1c[nH]c(C(=O)NCCCN2CCOCC2)c1,-7.9%
18,Cc1nn(C(C)(C)C)c(OC(=O)c2ccc(Br)o2)c1Sc1ccccc1,19.3%
19,COc1ccc(-c2oc(NC(=O)c3ccc(C)cc3)c(C#N)c2-c2ccc(OC)cc2)cc1,-18.9%
20,NC(=Nc1ccc(Cl)cc1)c1ccccc1,-49%
21,CCc1ccnc(NS(=O)(=O)c2ccc3c(c2)CCO3)c1,-5.6%
22,Clc1ccc2nc(-c3ccc4c(c3)OCO4)cn2c1,-30.6%
23,Cc1nc([N+](=O)[O-])cn1CC(O)c1ccc(-c2ccccc2)cc1 (stereo not drawn),-8.6%
24,C[n+]1c2n(c3ccccc31)N=C(c1ccc(-c3ccccc3)cc1)CS2,43.5%

row,SMILES,inhibition
1,C=CCC(O)(CCN1CCCCC1)c1ccccc1 (stereo not drawn),-19.4%
2,COc1ccc(/C=C2\SC(=O)N(CCNC(=O)Cc3coc4cc(OC)ccc34)C2=O)cc1,-10.8%
3,Cn1c(O)c(C2=c3ccccc3=NC2=O)[nH]c1=S,7.1%
4,COc1ccc(-n2c(C)c3c(OC)cccc(=O)c3c2C)cc1,16.3%
5,CCOC(=O)Cn1cc(/C=N/NC(=O)c2cc3ccccc3o2)c2ccccc21,35.8% (active)
6,COc1ccc(NC(=O)C2CC(=O)OC2c2ccccc2)cc1 (stereo not drawn),-23.5%
7,Cc1cccc(-c2oc3ccccc3c2C#CCCO)c1,-12.5%
8,CC(C)(C)n1nc2c(c1NC(=O)c1cc(Cl)ccc1[N+](=O)[O-])CS(=O)(=O)C2,19.5%
9,O=C(NCC(O)c1ccc([N+](=O)[O-])cc1)Nc1ccccc1 (stereo not drawn),-4.6%
10,Cc1ccc(NC2CCCN(C(=O)c3cccc(-c4ncc[nH]4)c3)C2)cc1C (stereo not drawn),-0.1%
11,Cc1ccc(S(=O)(=O)Nc2nc3ccccc3nc2NCC2CCCO2)c(C)c1 (stereo not drawn),-1.8%
12,CN(CC(=O)Nc1ccc(Cl)c(Cl)c1)C1CCCCC1,-29.4%
13,CS(=O)(=O)c1ccc(Cl)c(NC(=O)CCl)c1,43.3% (active)
14,Cc1cc(=O)oc(C)c1C(=O)OCC(=O)c1ccc(Br)cc1,-27.3%
15,CC(C)CC(=O)Nc1ncc([N+](=O)[O-])s1,3.6%
16,Cc1cc(C)c2c(N)c(C(=O)c3ccc(Br)cc3)oc2n1,68.7% (active)
17,Nc1ccc(-c2nc3ccc(C(=O)O)cc3s2)cc1,89.8% (active)
18,Cc1cc(C)n(C(=O)c2ccc(C)c(Br)c2)n1,-2.6%
19,CCN1/C(=C/C(C)=O)Sc2ccc(OC)cc21,53% (active)
20,CC(C1CC1)N(Cc1ccccc1)C(=O)NC(=O)c1ccc(F)cc1 (stereo not drawn),-23.2%
21,COc1ccc(CNS(=O)(=O)c2ccc(OC)cc2)cc1,-1.2%
